Test results taken from article PMC11062922 (Nature Chemical Biology, 2023).
Where two headings read alike, the source gives them in different places.

How the values were obtained:
PRKAA2 = conditions: read-out: apparent Kd, n = 1
PRKD2 = conditions: read-out: apparent Kd, n = 1
[1] = compound concentrations:100 nM and 1000 nM (sheet 'Lestaurtinib' of Supplementary Table 1),run:Lestaurtinib_02496_R2,Plate:MR013
[2] = compound concentrations:100 nM and 1000 nM (sheet 'Lestaurtinib' of Supplementary Table 1),run:Lestaurtinib_02496_R3,Plate:MR013
[3] = compound concentrations:100 nM and 1000 nM (sheet 'Lestaurtinib' of Supplementary Table 1),run:Lestaurtinib_02572_R1,Plate:MR015
[4] = compound concentrations:100 nM and 1000 nM (sheet 'Lestaurtinib' of Supplementary Table 1),run:Lestaurtinib_02572_R2,Plate:MR015
[5] = compound concentrations:100 nM and 1000 nM (sheet 'Lestaurtinib' of Supplementary Table 1),run:Lestaurtinib_02572_R3,Plate:MR015
[6] = compound concentrations:100 nM and 1000 nM (sheet 'Lestaurtinib' of Supplementary Table 1),run:Lestaurtinib_02577_R3,Plate:MR016
[7] = compound concentrations:100 nM and 1000 nM (sheet 'Lestaurtinib' of Supplementary Table 1),run:Lestaurtinib_02584_R1,Plate:MR017
[8] = compound concentrations:100 nM and 1000 nM (sheet 'Lestaurtinib' of Supplementary Table 1),run:Lestaurtinib_02584_R3,Plate:MR017
[9] = compound concentrations:100 nM and 1000 nM (sheet 'Lestaurtinib' of Supplementary Table 1),run:Lestaurtinib_02601_R2,Plate:MR018
[10] = compound concentrations:100 nM and 1000 nM (sheet 'Lestaurtinib' of Supplementary Table 1),run:Lestaurtinib_02624_R1,Plate:MR020
[11] = compound concentrations:100 nM and 1000 nM (sheet 'Lestaurtinib' of Supplementary Table 1),run:Lestaurtinib_02624_R3,Plate:MR020
[12] = compound concentrations:100 nM and 1000 nM (sheet 'Lestaurtinib' of Supplementary Table 1),run:Lestaurtinib_02724_R2,Plate:MR021
[13] = compound concentrations:100 nM and 1000 nM (sheet 'Lestaurtinib' of Supplementary Table 1),run:Lestaurtinib_02724_R3,Plate:MR021

## Lestaurtinib
PRKAA2; [1]
  potency estimated from few doses: 598 nM
PRKAA2; [2]
  potency estimated from few doses: 785 nM
PRKAA2; [3]
  potency estimated from few doses: 617 nM
PRKAA2; [4]
  potency estimated from few doses: 1330 nM
PRKAA2; [5]
  potency estimated from few doses: 1400 nM
PRKAA2; compound concentrations:100 nM and 1000 nM (sheet 'Lestaurtinib' of Supplementary Table 1),run:Lestaurtinib_02577_R2,Plate:MR016
  potency estimated from few doses: 1210 nM
PRKAA2; [6]
  potency estimated from few doses: 924 nM
PRKAA2; [7]
  potency estimated from few doses: 1410 nM
PRKAA2; [8]
  potency estimated from few doses: 1530 nM
PRKAA2; compound concentrations:100 nM and 1000 nM (sheet 'Lestaurtinib' of Supplementary Table 1),run:Lestaurtinib_02601_R1,Plate:MR018
  potency estimated from few doses: 805 nM
PRKAA2; [9]
  potency estimated from few doses: 710 nM
PRKAA2; compound concentrations:100 nM and 1000 nM (sheet 'Lestaurtinib' of Supplementary Table 1),run:Lestaurtinib_02606_R2,Plate:MR019
  potency estimated from few doses: 749 nM
PRKAA2; compound concentrations:100 nM and 1000 nM (sheet 'Lestaurtinib' of Supplementary Table 1),run:Lestaurtinib_02606_R3,Plate:MR019
  potency estimated from few doses: 736 nM
PRKAA2; [10]
  potency estimated from few doses: 849 nM
PRKAA2; compound concentrations:100 nM and 1000 nM (sheet 'Lestaurtinib' of Supplementary Table 1),run:Lestaurtinib_02624_R2,Plate:MR020
  potency estimated from few doses: 711 nM
PRKAA2; [11]
  potency estimated from few doses: 877 nM
PRKAA2; [12]
  potency estimated from few doses: 803 nM
PRKAA2; [13]
  potency estimated from few doses: 946 nM
PRKAA2; compound concentrations:100 nM and 1000 nM (sheet 'Lestaurtinib' of Supplementary Table 1),run:Lestaurtinib_02748_R1,Plate:MR024
  potency estimated from few doses: 752 nM
PRKAA2; compound concentrations:100 nM and 1000 nM (sheet 'Lestaurtinib' of Supplementary Table 1),run:Lestaurtinib_02748_R3,Plate:MR024
  potency estimated from few doses: 559 nM
PRKAA2; compound concentrations:100 nM and 1000 nM (sheet 'Lestaurtinib' of Supplementary Table 1),run:Lestaurtinib_02752_R2,Plate:MR025
  potency estimated from few doses: 851 nM
PRKAA2; compound concentrations:100 nM and 1000 nM (sheet 'Lestaurtinib' of Supplementary Table 1),run:Lestaurtinib_02752_R3,Plate:MR025
  potency estimated from few doses: 786 nM
PRKAA2; compound concentrations:100 nM and 1000 nM (sheet 'Lestaurtinib' of Supplementary Table 1),run:Lestaurtinib_02765_R1,Plate:MR026
  potency estimated from few doses: 911 nM
PRKAA2; compound concentrations:100 nM and 1000 nM (sheet 'Lestaurtinib' of Supplementary Table 1),run:Lestaurtinib_02765_R2,Plate:MR026
  potency estimated from few doses: 741 nM
PRKAA2; compound concentrations:100 nM and 1000 nM (sheet 'Lestaurtinib' of Supplementary Table 1),run:Lestaurtinib_02766_R1,Plate:MR027
  potency estimated from few doses: 782 nM
PRKAA2; compound concentrations:100 nM and 1000 nM (sheet 'Lestaurtinib' of Supplementary Table 1),run:Lestaurtinib_02766_R2,Plate:MR027
  potency estimated from few doses: 96.4 nM
PRKAA2; compound concentrations:100 nM and 1000 nM (sheet 'Lestaurtinib' of Supplementary Table 1),run:Lestaurtinib_02766_R3,Plate:MR027
  potency estimated from few doses: 669 nM
PRKAA2; compound concentrations:100 nM and 1000 nM (sheet 'Lestaurtinib' of Supplementary Table 1),run:Lestaurtinib_02768_R3,Plate:MR028
  potency estimated from few doses: 518 nM
PRKAA2; compound concentrations:100 nM and 1000 nM (sheet 'Lestaurtinib' of Supplementary Table 1),run:Lestaurtinib_02795_R2,Plate:MR022
  potency estimated from few doses: 783 nM
PRKAA2; compound concentrations:100 nM and 1000 nM (sheet 'Lestaurtinib' of Supplementary Table 1),run:Lestaurtinib_02795_R3,Plate:MR022
  potency estimated from few doses: 860 nM
PRKAA2; compound concentrations:100 nM and 1000 nM (sheet 'Lestaurtinib' of Supplementary Table 1),run:Lestaurtinib_02802_R1,Plate:MR029
  potency estimated from few doses: 713 nM
PRKAA2; compound concentrations:100 nM and 1000 nM (sheet 'Lestaurtinib' of Supplementary Table 1),run:Lestaurtinib_02802_R2,Plate:MR029
  potency estimated from few doses: 472 nM
PRKAA2; compound concentrations:100 nM and 1000 nM (sheet 'Lestaurtinib' of Supplementary Table 1),run:Lestaurtinib_02802_R3,Plate:MR029
  potency estimated from few doses: 74.9 nM
PRKAA2; compound concentrations:100 nM and 1000 nM (sheet 'Lestaurtinib' of Supplementary Table 1),run:Lestaurtinib_02896_R2,Plate:MR030
  potency estimated from few doses: 1800 nM
PRKAA2; compound concentrations:100 nM and 1000 nM (sheet 'Lestaurtinib' of Supplementary Table 1),run:Lestaurtinib_02896_R3,Plate:MR030
  potency estimated from few doses: 761 nM
PRKAA2; compound concentrations:100 nM and 1000 nM (sheet 'Lestaurtinib' of Supplementary Table 1),run:Lestaurtinib_03172_R1,Plate:MR031
  potency estimated from few doses: 796 nM
PRKAA2; compound concentrations:100 nM and 1000 nM (sheet 'Lestaurtinib' of Supplementary Table 1),run:Lestaurtinib_03172_R2,Plate:MR031
  potency estimated from few doses: 564 nM
PRKAA2; compound concentrations:100 nM and 1000 nM (sheet 'Lestaurtinib' of Supplementary Table 1),run:Lestaurtinib_03172_R3,Plate:MR031
  potency estimated from few doses: 696 nM
PRKAA2; compound concentrations:100 nM and 1000 nM (sheet 'Lestaurtinib' of Supplementary Table 1),run:Lestaurtinib_03252_R1,Plate:MR032
  potency estimated from few doses: 1210 nM
PRKAA2; compound concentrations:100 nM and 1000 nM (sheet 'Lestaurtinib' of Supplementary Table 1),run:Lestaurtinib_03252_R2,Plate:MR032
  potency estimated from few doses: 26.1 nM
PRKD2; compound concentrations:100 nM and 1000 nM (sheet 'Lestaurtinib' of Supplementary Table 1),run:Lestaurtinib_02339_R1,Plate:MR001
  potency estimated from few doses: 41.6 nM
PRKD2; compound concentrations:100 nM and 1000 nM (sheet 'Lestaurtinib' of Supplementary Table 1),run:Lestaurtinib_02339_R3,Plate:MR001
  potency estimated from few doses: 39.3 nM
PRKD2; compound concentrations:100 nM and 1000 nM (sheet 'Lestaurtinib' of Supplementary Table 1),run:Lestaurtinib_02364_R3,Plate:MR002
  potency estimated from few doses: 45.4 nM
PRKD2; compound concentrations:100 nM and 1000 nM (sheet 'Lestaurtinib' of Supplementary Table 1),run:Lestaurtinib_02367_R2,Plate:MR003
  potency estimated from few doses: 43.5 nM
PRKD2; compound concentrations:100 nM and 1000 nM (sheet 'Lestaurtinib' of Supplementary Table 1),run:Lestaurtinib_02367_R3,Plate:MR003
  potency estimated from few doses: 44.3 nM
PRKD2; compound concentrations:100 nM and 1000 nM (sheet 'Lestaurtinib' of Supplementary Table 1),run:Lestaurtinib_02381_R1,Plate:MR004
  potency estimated from few doses: 50.1 nM
PRKD2; compound concentrations:100 nM and 1000 nM (sheet 'Lestaurtinib' of Supplementary Table 1),run:Lestaurtinib_02381_R2,Plate:MR004
  potency estimated from few doses: 54.4 nM
PRKD2; compound concentrations:100 nM and 1000 nM (sheet 'Lestaurtinib' of Supplementary Table 1),run:Lestaurtinib_02381_R3,Plate:MR004
  potency estimated from few doses: 41.5 nM
PRKD2; compound concentrations:100 nM and 1000 nM (sheet 'Lestaurtinib' of Supplementary Table 1),run:Lestaurtinib_02407_R2,Plate:MR005
  potency estimated from few doses: 51.1 nM
PRKD2; compound concentrations:100 nM and 1000 nM (sheet 'Lestaurtinib' of Supplementary Table 1),run:Lestaurtinib_02407_R3,Plate:MR005
  potency estimated from few doses: 45.8 nM
PRKD2; compound concentrations:100 nM and 1000 nM (sheet 'Lestaurtinib' of Supplementary Table 1),run:Lestaurtinib_02422_R1,Plate:MR006
  potency estimated from few doses: 40.9 nM
PRKD2; compound concentrations:100 nM and 1000 nM (sheet 'Lestaurtinib' of Supplementary Table 1),run:Lestaurtinib_02422_R2,Plate:MR006
  potency estimated from few doses: 24 nM
PRKD2; compound concentrations:100 nM and 1000 nM (sheet 'Lestaurtinib' of Supplementary Table 1),run:Lestaurtinib_02422_R3,Plate:MR006
  potency estimated from few doses: 41 nM
PRKD2; compound concentrations:100 nM and 1000 nM (sheet 'Lestaurtinib' of Supplementary Table 1),run:Lestaurtinib_02437_R1,Plate:MR007
  potency estimated from few doses: 45.2 nM
PRKD2; compound concentrations:100 nM and 1000 nM (sheet 'Lestaurtinib' of Supplementary Table 1),run:Lestaurtinib_02437_R2,Plate:MR007
  potency estimated from few doses: 74.6 nM
PRKD2; compound concentrations:100 nM and 1000 nM (sheet 'Lestaurtinib' of Supplementary Table 1),run:Lestaurtinib_02437_R3,Plate:MR007
  potency estimated from few doses: 3.14 nM
PRKD2; compound concentrations:100 nM and 1000 nM (sheet 'Lestaurtinib' of Supplementary Table 1),run:Lestaurtinib_02438_R1,Plate:MR008
  potency estimated from few doses: 45.4 nM
PRKD2; compound concentrations:100 nM and 1000 nM (sheet 'Lestaurtinib' of Supplementary Table 1),run:Lestaurtinib_02438_R2,Plate:MR008
  potency estimated from few doses: 51 nM
PRKD2; compound concentrations:100 nM and 1000 nM (sheet 'Lestaurtinib' of Supplementary Table 1),run:Lestaurtinib_02438_R3,Plate:MR008
  potency estimated from few doses: 31.7 nM
PRKD2; compound concentrations:100 nM and 1000 nM (sheet 'Lestaurtinib' of Supplementary Table 1),run:Lestaurtinib_02443_R2,Plate:MR009
  potency estimated from few doses: 43.2 nM
PRKD2; compound concentrations:100 nM and 1000 nM (sheet 'Lestaurtinib' of Supplementary Table 1),run:Lestaurtinib_02473_R3,Plate:MR010
  potency estimated from few doses: 38.9 nM
PRKD2; compound concentrations:100 nM and 1000 nM (sheet 'Lestaurtinib' of Supplementary Table 1),run:Lestaurtinib_02482_R2,Plate:MR011
  potency estimated from few doses: 50.4 nM
PRKD2; compound concentrations:100 nM and 1000 nM (sheet 'Lestaurtinib' of Supplementary Table 1),run:Lestaurtinib_02482_R3,Plate:MR011
  potency estimated from few doses: 42.2 nM
PRKD2; compound concentrations:100 nM and 1000 nM (sheet 'Lestaurtinib' of Supplementary Table 1),run:Lestaurtinib_02487_R2,Plate:MR012
  potency estimated from few doses: 40.1 nM
PRKD2; compound concentrations:100 nM and 1000 nM (sheet 'Lestaurtinib' of Supplementary Table 1),run:Lestaurtinib_02487_R3,Plate:MR012
  potency estimated from few doses: 67.4 nM
PRKD2; compound concentrations:100 nM and 1000 nM (sheet 'Lestaurtinib' of Supplementary Table 1),run:Lestaurtinib_02496_R1,Plate:MR013
  potency estimated from few doses: 47.4 nM
PRKD2; [1]
  potency estimated from few doses: 58.1 nM
PRKD2; [2]
  potency estimated from few doses: 50.5 nM
PRKD2; compound concentrations:100 nM and 1000 nM (sheet 'Lestaurtinib' of Supplementary Table 1),run:Lestaurtinib_02566_R1,Plate:MR014
  potency estimated from few doses: 67.2 nM
PRKD2; compound concentrations:100 nM and 1000 nM (sheet 'Lestaurtinib' of Supplementary Table 1),run:Lestaurtinib_02566_R2,Plate:MR014
  potency estimated from few doses: 39.4 nM
PRKD2; compound concentrations:100 nM and 1000 nM (sheet 'Lestaurtinib' of Supplementary Table 1),run:Lestaurtinib_02566_R3,Plate:MR014
  potency estimated from few doses: 46.5 nM
PRKD2; [3]
  potency estimated from few doses: 38.1 nM
PRKD2; [4]
  potency estimated from few doses: 52 nM
PRKD2; [5]
  potency estimated from few doses: 82.5 nM
PRKD2; [6]
  potency estimated from few doses: 35.8 nM
PRKD2; [7]
  potency estimated from few doses: 50.7 nM
PRKD2; [8]
  potency estimated from few doses: 33 nM
PRKD2; [9]
  potency estimated from few doses: 54.7 nM
PRKD2; compound concentrations:100 nM and 1000 nM (sheet 'Lestaurtinib' of Supplementary Table 1),run:Lestaurtinib_02601_R3,Plate:MR018
  potency estimated from few doses: 50.7 nM
PRKD2; compound concentrations:100 nM and 1000 nM (sheet 'Lestaurtinib' of Supplementary Table 1),run:Lestaurtinib_02606_R1,Plate:MR019
  potency estimated from few doses: 41.7 nM
PRKD2; [10]
  potency estimated from few doses: 52.8 nM
PRKD2; [11]
  potency estimated from few doses: 37.9 nM
PRKD2; compound concentrations:100 nM and 1000 nM (sheet 'Lestaurtinib' of Supplementary Table 1),run:Lestaurtinib_02724_R1,Plate:MR021
  potency estimated from few doses: 39.4 nM
PRKD2; [12]
  potency estimated from few doses: 50.8 nM
PRKD2; [13]
  potency estimated from few doses: 44.7 nM
